Some test systems named below: DU-145 prostate; K-562 leukemia; MALME-3M melanoma; MDA-MB-231 breast; RXF 393 renal; SF-268 CNS; SF-295 CNS; SF-539 CNS; UACC-257 melanoma; M14 melanoma.
Holding throughout (experiment): NCI-60 one-dose screen, 48 h (100 = growth as untreated, 0 = no growth, -100 = all killed)
Holding throughout (settings): 10 µM unless noted

The record followed here is PubChem BioAssay (NCI).

Compounds without any hit were thinned out: in the full panel of roughly 83,000, 20% have a hit.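 Percent growth is the endpoint: 0 to 100 indicates growth inhibition (40 means 60% inhibition), 0 means no net growth, and negative values indicate cell death.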 Unmarked numbers belong to inactive results. The source made the active and inactive calls. The calls were made as follows: active = growth percent below 10; inactive = the rest.

Consider `COc1cc(C(=O)N2CCN(c3ccccc3)CC2)c2ccccc2n1`, for which the growth in the assay on DU-145 prostate was 1.57% (active); with K-562 leukemia, 16.5%; in the assay on MALME-3M melanoma, 54.6%; in the assay with MDA-MB-231 breast it was 5.71% (active); in the assay with RXF 393 renal, -39.8% (active); in the assay on SF-268 CNS it was 42.9%. Further, the growth in the assay with SF-295 CNS was 7.61% (active); with SF-539 CNS, -4.8% (active); in the assay on UACC-257 melanoma, 51.1%; with M14 melanoma it was 0.444% (active).

On to `NC(=O)N1CCOCC1`, for which the growth in the assay on DU-145 prostate is 123%; in the assay on K-562 leukemia, 96.6%; in the assay with MALME-3M melanoma it was 111%; in the assay with MDA-MB-231 breast, 128%; in the assay on RXF 393 renal it was 117%; with SF-268 CNS, 109%. The growth in the assay on SF-295 CNS was 115%; in the assay on SF-539 CNS, 117%; in the assay with UACC-257 melanoma, 119%; in the assay on M14 melanoma it was 108%.

`O=C(c1ccccc1)c1ccc(-c2ccc(O)cc2)cc1`: the growth was 69.8% in the assay with DU-145 prostate; 90.2% in the assay on K-562 leukemia; 84% in the assay on MALME-3M melanoma; 55.4% with MDA-MB-231 breast; -4.28% (active) in the assay on RXF 393 renal; 67.4% in the assay on SF-268 CNS. Further, the growth with SF-295 CNS was 29.6%; in the assay with SF-539 CNS, 79.5%; with UACC-257 melanoma, 25.3%; in the assay on M14 melanoma it was 25.8%.

On to `O=C(O)CSCC(=O)Nc1cc(C(F)(F)F)ccc1Cl`, for which the growth in the assay with DU-145 prostate was 128%; in the assay on K-562 leukemia it was 102%; in the assay with MALME-3M melanoma it was 105%; in the assay on MDA-MB-231 breast, 112%; in the assay on RXF 393 renal, 128%; in the assay with SF-268 CNS it was 94.5%. For the same compound, the growth with SF-295 CNS is 103%; in the assay on SF-539 CNS it was 101%; in the assay on UACC-257 melanoma, 103%; in the assay on M14 melanoma it was 103%.

Turning to `CC(=O)OC(C)c1cccc(C#N)c1` (stereo not given), the growth with DU-145 prostate was 108%; in the assay on K-562 leukemia, 103%; in the assay on MALME-3M melanoma, 103%; in the assay with MDA-MB-231 breast, 108%; in the assay with RXF 393 renal, 110%; with SF-268 CNS it was 103%. For the same compound, the growth is 102% in the assay on SF-295 CNS, 101% in the assay on SF-539 CNS, 100% with UACC-257 melanoma and 97.4% in the assay on M14 melanoma.

Turning to `Cc1cc(CO)c(O)c(CO)c1`, the growth with DU-145 prostate was 115%; in the assay with K-562 leukemia it was 87.3%; in the assay on MALME-3M melanoma it was 104%; in the assay on MDA-MB-231 breast, 108%; in the assay on RXF 393 renal, 112%; in the assay with SF-268 CNS it was 105%. For the same compound, the growth with SF-295 CNS was 109%; in the assay on SF-539 CNS, 110%; in the assay with UACC-257 melanoma, 95.8%; in the assay with M14 melanoma it was 97.6%.

On to `Cn1/c(=N\N=C\c2ccccc2OCCO)sc2ccccc21`, for which the growth in the assay with DU-145 prostate was 109%; in the assay on K-562 leukemia it was 76.7%; in the assay with MALME-3M melanoma, 80.2%; in the assay with MDA-MB-231 breast, 72.1%; in the assay with RXF 393 renal, 102%; with SF-268 CNS it was 94.1%. Also, the growth in the assay with SF-295 CNS is 94%; with SF-539 CNS, 92.9%; in the assay on UACC-257 melanoma it was 121%; in the assay on M14 melanoma it was 103%.

For `Cn1c(=O)c2[nH]c(CCCCC(=O)O)nc2n(C)c1=O`, the growth was 110% in the assay on DU-145 prostate; 109% with K-562 leukemia; 115% with MALME-3M melanoma; 110% in the assay with MDA-MB-231 breast; 127% in the assay on RXF 393 renal; 99.2% in the assay with SF-268 CNS. Also, the growth with SF-295 CNS is 123%; in the assay on SF-539 CNS, 106%; in the assay with UACC-257 melanoma, 103%; in the assay on M14 melanoma, 111%.

As to `CCCCNC(=O)c1ccc(OCC)cc1`, the growth in the assay on DU-145 prostate is 108%; in the assay on K-562 leukemia it was 112%; in the assay with MALME-3M melanoma, 101%; in the assay on MDA-MB-231 breast, 108%; in the assay with RXF 393 renal, 109%; in the assay on SF-268 CNS, 106%. Also, the growth is 106% in the assay on SF-295 CNS, 104% with SF-539 CNS, 102% in the assay with UACC-257 melanoma and 99.7% in the assay with M14 melanoma.

As for `c1ccc2[nH]c(Cc3nc4ccccc4[nH]3)nc2c1`, the growth was 109% in the assay with DU-145 prostate; 126% with K-562 leukemia; 89% in the assay with MALME-3M melanoma; 106% in the assay on MDA-MB-231 breast; 114% in the assay on RXF 393 renal; 131% in the assay with SF-268 CNS. Further, the growth in the assay on SF-295 CNS was 101%; in the assay with SF-539 CNS, 105%; in the assay with UACC-257 melanoma, 111%; in the assay with M14 melanoma it was 94.3%.

As to `ClCC(Cl)C1CCC(Cl)C(Cl)C1` (stereo not given), the growth was 102% in the assay with DU-145 prostate; 105% in the assay with K-562 leukemia; 99.5% in the assay with MALME-3M melanoma; 113% with MDA-MB-231 breast; 125% with RXF 393 renal; 98.1% in the assay on SF-268 CNS. The growth with SF-295 CNS was 95.9%; with SF-539 CNS it was 96.6%; with UACC-257 melanoma it was 101%; with M14 melanoma, 101%.

As for `COc1cccc(C(=O)O)c1OC`, the growth in the assay with DU-145 prostate was 111%; in the assay with K-562 leukemia it was 107%; in the assay on MALME-3M melanoma, 103%; in the assay with MDA-MB-231 breast, 99.2%; in the assay with RXF 393 renal it was 115%; in the assay on SF-268 CNS it was 105%. For the same compound, the growth is 87.5% in the assay with SF-295 CNS, 96.4% with SF-539 CNS, 97.6% with UACC-257 melanoma and 103% with M14 melanoma.

Consider `COc1ccc(C2CCCCC2=O)cc1` (stereo not given), for which the growth was 123% with DU-145 prostate; 104% in the assay on K-562 leukemia; 120% in the assay on MALME-3M melanoma; 120% with MDA-MB-231 breast; 110% with RXF 393 renal; 116% in the assay with SF-268 CNS. The growth was 100% in the assay on SF-295 CNS, 102% in the assay with SF-539 CNS, 106% in the assay on UACC-257 melanoma and 108% in the assay with M14 melanoma.

With `CCNCC(C)(C)O`, the growth with DU-145 prostate was 118%; in the assay with K-562 leukemia, 111%; with MALME-3M melanoma, 100%; in the assay on MDA-MB-231 breast it was 94.9%; in the assay with RXF 393 renal, 117%; in the assay on SF-268 CNS, 119%. Besides, the growth in the assay on SF-295 CNS was 103%; with SF-539 CNS, 102%; in the assay with UACC-257 melanoma it was 98.7%; in the assay on M14 melanoma, 95.5%.

As for `CN(C)c1ccc2c(N(C)C)cc(N(C)C)nc2c1`, the growth in the assay with DU-145 prostate is 93%; in the assay with K-562 leukemia, 64.4%; in the assay on MALME-3M melanoma, 98.4%; in the assay with MDA-MB-231 breast it was 64.2%; in the assay on RXF 393 renal, 97.7%; in the assay on SF-268 CNS it was 91.6%. Besides, the growth in the assay with SF-295 CNS is 65.9%; in the assay on SF-539 CNS it was 84.9%; in the assay on UACC-257 melanoma, 122%; in the assay on M14 melanoma, 81.7%.
